# Experimental data reported in the supplement of paper PMC8728848.
# This is one part of a sample in which the strongest signals are shown more often than they occur.
# B1: HFR-3 (Triticum aestivum) (protein)
# chain: MKGLLLCALALAFAAVTTHAQLQSCPTRCGKQADGMECPNNLCCSKDGYCGLGVDYCSAGAGCQSGACYDNKICGAQANGTLCRNNHCCSSGGRCGYGREYCSNGCQGGPCWADLKCGHLDNGKLCPNNLCCSQYGYCGLGPEFCGTGCQNGACSTDKPCGNKANGAPCTNNYCCSQYGSCGLGKDYCGTGCQNGACN
# How the values were obtained:
# Assay in all cases: glycan array binding signal (z-score within array); higher = stronger binding
# Conditions in all cases: glycan notation: IUPAC condensed, linker removed
# [1] = biological target: Fuc(a1-2)Gal(b1-3)GalNAc(b1-3)Gal
# Method in brief: (§1)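 Glycan array data were curated from 3228 arrays in the Consortium for Functional Glycomics database and kept only where the protein sequence was available. Glycan names were converted to IUPAC-condensed notation, and columns mapping to the same glycan were averaged. The binding signal is a within-array Z-score, averaged across arrays of the same protein sequence at different concentrations or buffers and across linkers. Negative Z-scores can be read as non-binding.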
# [2] = biological target: Fuc(a1-2)Gal(b1-3)[Fuc(a1-4)]GlcNAc(b1-3)[Fuc(a1-3)[Gal(b1-4)]GlcNAc(b1-6)]Gal(b1-4)Glc
# Method in brief: as §1
# [3] = biological target: Fuc(a1-2)[GalNAc(a1-3)]Gal(b1-3)GalNAc(b1-3)Gal(a1-4)Gal(b1-4)Glc
# Method in brief: as §1
# [4] = biological target: Fuc(a1-2)[GalNAc(a1-3)]Gal(b1-4)[Fuc(a1-3)]GlcNAc
# Method in brief: as §1
# [5] = biological target: Fuc(a1-3)[Gal(b1-4)]Glc6S
# Method in brief: as §1
# [6] = biological target: Fuc(a1-3)[Gal(b1-4)]GlcNAc(b1-6)GalNAc
# Method in brief: as §1
# [7] = biological target: Gal(a1-3)Gal(b1-3)GlcNAc(b1-6)GalNAc
# Method in brief: as §1
# Gal(a1-3)Gal(b1-4)GlcNAc = biological target: Gal(a1-3)Gal(b1-4)GlcNAc
# Method in brief: as §1
# [8] = biological target: Gal(a1-3)Gal(b1-4)[Fuc(a1-3)]GlcNAc
# Method in brief: as §1
# Gal(a1-3)GalNAc = biological target: Gal(a1-3)GalNAc
# Method in brief: as §1
# [9] = biological target: Gal(a1-3)[Gal(a1-4)]Gal(b1-4)GlcNAc
# Method in brief: as §1
# Gal(a1-4)Gal(b1-4)Glc = biological target: Gal(a1-4)Gal(b1-4)Glc
# Method in brief: as §1
# Gal(b1-3)Gal = biological target: Gal(b1-3)Gal
# Method in brief: as §1
# Gal(b1-3)GalNAc(b1-3)Gal = biological target: Gal(b1-3)GalNAc(b1-3)Gal
# Method in brief: as §1
# [10] = biological target: Gal(b1-3)GalNAc(b1-4)Gal(b1-4)Glc
# Method in brief: as §1
# [11] = biological target: Gal(b1-3)GlcNAc(b1-2)Man(a1-3)[Gal(b1-3)GlcNAc(b1-2)Man(a1-6)]Man(b1-4)GlcNAc(b1-4)[Fuc(a1-6)]GlcNAc
# Method in brief: as §1
# [12] = biological target: Gal(b1-3)[GlcNAc(b1-6)]GalNAc
# Method in brief: as §1
# Gal(b1-4)GlcNAc = biological target: Gal(b1-4)GlcNAc
# Method in brief: as §1
# [13] = biological target: Gal(b1-4)GlcNAc(b1-2)Man(a1-3)[Gal(b1-4)GlcNAc(b1-2)Man(a1-6)][Gal(b1-4)GlcNAc(b1-4)]Man(b1-4)GlcNAc(b1-4)[Fuc(a1-6)]GlcNAc
# Method in brief: as §1
# [14] = biological target: Gal(b1-4)GlcNAc(b1-2)Man(a1-6)Man(b1-4)GlcNAc(b1-4)GlcNAc
# Method in brief: as §1
# [15] = biological target: Gal(b1-4)GlcNAc(b1-2)[Gal(b1-4)GlcNAc(b1-6)]Man(a1-6)[GlcNAc(b1-4)][Gal(b1-4)GlcNAc(b1-2)Man(a1-3)]Man(b1-4)GlcNAc(b1-4)GlcNAc
# Method in brief: as §1
# [16] = biological target: Gal(b1-4)GlcNAc(b1-3)Gal(b1-4)GlcNAc(b1-3)Gal(b1-4)GlcNAc(b1-2)[Gal(b1-4)GlcNAc(b1-3)Gal(b1-4)GlcNAc(b1-3)Gal(b1-4)GlcNAc(b1-6)]Man(a1-6)[Gal(b1-4)GlcNAc(b1-3)Gal(b1-4)GlcNAc(b1-3)Gal(b1-4)GlcNAc(b1-2)Man(a1-3)]Man(b1-4)GlcNAc(b1-4)[Fuc(a1-6)]GlcNAc
# Method in brief: as §1
# [17] = biological target: Gal(b1-4)GlcNAc(b1-3)[GlcNAc(b1-6)]Gal(b1-4)GlcNAc
# Method in brief: as §1
# Gal3S(b1-3)GalNAc = biological target: Gal3S(b1-3)GalNAc
# Method in brief: as §1
# [18] = biological target: Gal3S(b1-4)[Fuc(a1-3)]Glc6S
# Method in brief: as §1
# Gal4S6S(b1-4)GlcNAc = biological target: Gal4S6S(b1-4)GlcNAc
# Method in brief: as §1
# GalNAc(b1-3)Gal = biological target: GalNAc(b1-3)Gal
# Method in brief: as §1
# GalNAc(b1-4)GlcNAc = biological target: GalNAc(b1-4)GlcNAc
# Method in brief: as §1
# [19] = biological target: GalNAc(b1-4)GlcNAc(b1-2)Man(a1-3)[GalNAc(b1-4)GlcNAc(b1-2)Man(a1-6)]Man(b1-4)GlcNAc(b1-4)GlcNAc
# Method in brief: as §1
binder,measurement,setting,value
B1,glycan array binding signal (z-score),[1],-0.52
same,glycan array binding signal (z-score),[2],-0.893
same,glycan array binding signal (z-score),[3],-1.32
same,glycan array binding signal (z-score),[4],-0.585
same,glycan array binding signal (z-score),[5],-1.23
same,glycan array binding signal (z-score),[6],-1.31
same,glycan array binding signal (z-score),[7],-0.577
same,glycan array binding signal (z-score),Gal(a1-3)Gal(b1-4)GlcNAc,0.079
same,glycan array binding signal (z-score),[8],-0.409
same,glycan array binding signal (z-score),Gal(a1-3)GalNAc,2.1
same,glycan array binding signal (z-score),[9],1.2
same,glycan array binding signal (z-score),Gal(a1-4)Gal(b1-4)Glc,2.12
same,glycan array binding signal (z-score),Gal(b1-3)Gal,-0.289
same,glycan array binding signal (z-score),Gal(b1-3)GalNAc(b1-3)Gal,-0.312
same,glycan array binding signal (z-score),[10],2.24
same,glycan array binding signal (z-score),[11],0.089
same,glycan array binding signal (z-score),[12],-0.111
same,glycan array binding signal (z-score),Gal(b1-4)GlcNAc,-0.853
same,glycan array binding signal (z-score),[13],-0.212
same,glycan array binding signal (z-score),[14],-0.488
same,glycan array binding signal (z-score),[15],1.51
same,glycan array binding signal (z-score),[16],2.51
same,glycan array binding signal (z-score),[17],-0.381
same,glycan array binding signal (z-score),Gal3S(b1-3)GalNAc,1.67
same,glycan array binding signal (z-score),[18],6.1
same,glycan array binding signal (z-score),Gal4S6S(b1-4)GlcNAc,0.828
same,glycan array binding signal (z-score),GalNAc(b1-3)Gal,1.25
same,glycan array binding signal (z-score),GalNAc(b1-4)GlcNAc,2.48
same,glycan array binding signal (z-score),[19],0.738
